The molecules below were run against T1, Aspartate--tRNA(Asp/Asn) ligase (Mycobacterium tuberculosis (strain ATCC 25618 / H37Rv)) (UniProt P9WFW3) (assay: Assay for Asp RNA synthetase-1 from Mycobacterium tuberculosis). Details: 30 µM.
T1 sequence (whole entry): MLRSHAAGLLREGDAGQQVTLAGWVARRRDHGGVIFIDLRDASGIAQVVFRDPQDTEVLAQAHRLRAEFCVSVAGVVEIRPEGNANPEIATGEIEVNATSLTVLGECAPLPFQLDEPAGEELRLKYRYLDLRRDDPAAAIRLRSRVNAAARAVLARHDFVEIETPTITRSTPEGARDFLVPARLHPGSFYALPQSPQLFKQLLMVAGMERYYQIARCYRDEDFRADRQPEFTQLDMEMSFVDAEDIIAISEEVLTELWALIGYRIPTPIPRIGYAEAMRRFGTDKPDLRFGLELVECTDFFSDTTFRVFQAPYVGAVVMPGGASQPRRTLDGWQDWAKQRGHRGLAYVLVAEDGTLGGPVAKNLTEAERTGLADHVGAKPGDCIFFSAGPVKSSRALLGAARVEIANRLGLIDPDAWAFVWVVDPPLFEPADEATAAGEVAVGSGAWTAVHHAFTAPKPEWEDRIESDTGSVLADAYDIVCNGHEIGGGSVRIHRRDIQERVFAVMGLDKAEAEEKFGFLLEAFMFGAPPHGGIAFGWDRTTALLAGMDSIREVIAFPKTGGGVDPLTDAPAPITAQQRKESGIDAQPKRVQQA
Format: functional
Parameters: scale not given: direction of the effect not stated beside the values

In order of falling Percent Effect:
1. Cc1oc(-c2ccsc2)nc1CC(=O)NCCS(C)(=O)=O  12.7%
2. N#Cc1ncn(CC(=O)Nc2cc(Cl)ccc2F)n1  9.55%
3. Cc1cccc(NC(=O)CNC(=O)Cn2ncc(Cl)c(Cl)c2=O)c1C  9.53%
4. Cc1nccn1-c1cc(CNC(=O)c2ccccn2)ccn1  8.28%
5. O=C(NCCNc1cnccn1)C1CCN(C(=O)N2CCCC2)CC1  6.24%
6. CCc1nc(CN2CCCC(NCc3ncc(C(C)(C)C)o3)C2)no1 (stereo not given)  5.85%
7. Cc1ccc(CN2CCc3ncnc(-c4cccnc4)c3CC2)o1  4.98%
8. Cc1ccc(-c2cc(CNC(=O)N3CCC(CO)CC3)on2)cc1  3.99%
9. CCOc1ccc(Cl)cc1C1CCCN1 (stereo not given)  3.74%
10. O=C(CN1CCCCC1C1OCCO1)Nc1ccc(F)c(F)c1 (stereo not given)  3.65%
11. Cc1ccc(SCC(=O)NS(=O)(=O)c2ccc3c(c2)OCCO3)cc1  3.3%
12. CN(C)C(=O)c1nc2c(s1)CCN(C(=O)c1ccc(Cl)cc1)CC2  2.36%
13. CN(Cc1cn2c(n1)CN(c1ncc(F)cn1)CC2)Cc1ccco1  2.34%
14. Cc1ccc(CNC(C)c2ccc3[nH]c(=O)[nH]c3c2)s1 (stereo not given)  1.6%
15. Cc1ccc(C(=O)NS(=O)(=O)c2cccc3cnccc23)c(=O)[nH]1  1.11%
16. CC(C)(C)NC(=O)NC(=O)CNC(C)(C)c1ccc2c(c1)OCCO2  0.459%
17. COCCNC(=O)c1cc(S(=O)(=O)N2CCCCC2)cs1  0.21%
18. CCc1nc(C2CCCN2CCn2cncn2)no1 (stereo not given)  0.0232%
19. O=C(c1cc(COc2ccc3c(c2)OCO3)[nH]n1)N1CCOCC1  -0.0228%
20. COC(=O)c1ccc(C(=O)NS(=O)(=O)c2cncc(Br)c2)cc1  -0.323%
21. O=C(O)CCc1cccc(C2CCCN2Cc2ccc(F)c(F)c2)n1 (stereo not given)  -0.372%
22. Cc1cnn(C2CCCN(C(=O)c3cn4cccnc4n3)C2)c1 (stereo not given)  -0.409%
23. CCN1CC(C(=O)N(C)Cc2ccon2)CC1=O (stereo not given)  -0.748%
24. Cc1noc(C)c1CCC(=O)N1CCCN(Cc2cscn2)CC1  -0.789%
25. Cn1cc(Br)c(=O)c(NS(=O)(=O)c2cc(F)ccc2Cl)c1  -1.26%
26. Cc1ccccc1-c1cc(C(=O)N2CCn3c(C)nnc3C2)[nH]n1  -2.28%
27. Cc1cccc(CN2CCC3(CCCN(C(=O)c4ccsc4)C3)C2=O)n1 (stereo not given)  -2.4%
28. Cc1nnc(CN2CCCC(c3cc(C(N)=O)[nH]n3)C2)o1 (stereo not given)  -2.96%
29. Cc1nn(C)c(N2CCOCC2)c1CNC(C)c1ccco1 (stereo not given)  -3.01%
30. O=C(CCc1cscn1)NS(=O)(=O)c1ccc2ccccc2c1  -3.43%
31. CC(Oc1ccccc1C(F)(F)F)C(=O)NCC(N)=O (stereo not given)  -3.56%
32. O=C(Cc1ccccc1)N1CCC2(CC(=O)N(c3ccsc3)C2)C1 (stereo not given)  -3.62%
33. COc1ccc(-c2nc(CN3CCc4c(ncn4C)C3)cs2)cc1  -3.7%
34. CN(CC1CN(Cc2cn3ccsc3n2)CCO1)c1cccnn1 (stereo not given)  -3.78%
35. Cn1ccc(C(=O)N2CCCC(n3cncn3)C2)cc1=O (stereo not given)  -4.15%
36. CC1CN(Cc2noc(C3CC3)n2)CCN1Cc1nccn1C (stereo not given)  -4.25%
37. Cc1nc(C2CCCN(C(=O)CCCn3cccn3)C2)no1 (stereo not given)  -5.28%
38. COCC(=O)N1CCN(C(=O)c2scnc2C)CC1  -5.75%
39. CN(C)Cc1cnc2n1CCN(Cc1ccsc1)CC2  -5.79%
40. CCc1noc(C(C)N2CCC(N3CCCC3)CC2)n1 (stereo not given)  -8.83%

These molecules were tested against Shiga toxin 2 (Escherichia coli O157:H7) (UniProt P09385+P09386) (assay: E. coli 0.157:H7 Shiga Toxin SOP - stx2 screening assay). Details: 30 µM.
Format: functional
Parameters: scale not given: direction of the effect not stated beside the values

In order of falling Percent Effect:
1. CC(C)(C)NC(=O)NC(=O)CNC(C)(C)c1ccc2c(c1)OCCO2  41.7%
2. Cc1noc(C)c1CCC(=O)N1CCCN(Cc2cscn2)CC1  27.4%
3. Cc1ccc(SCC(=O)NS(=O)(=O)c2ccc3c(c2)OCCO3)cc1  21.2%
4. Cn1cc(Br)c(=O)c(NS(=O)(=O)c2cc(F)ccc2Cl)c1  16.3%
5. Cc1ccc(-c2cc(CNC(=O)N3CCC(CO)CC3)on2)cc1  16.1%
6. CC(Oc1ccccc1C(F)(F)F)C(=O)NCC(N)=O (stereo not given)  11.5%
7. O=C(CCc1cscn1)NS(=O)(=O)c1ccc2ccccc2c1  11.4%
8. Cc1ccc(CN2CCc3ncnc(-c4cccnc4)c3CC2)o1  9.48%
9. Cc1cnn(C2CCCN(C(=O)c3cn4cccnc4n3)C2)c1 (stereo not given)  8.96%
10. COC(=O)c1ccc(C(=O)NS(=O)(=O)c2cncc(Br)c2)cc1  8.86%
11. Cc1nn(C)c(N2CCOCC2)c1CNC(C)c1ccco1 (stereo not given)  5.98%
12. CCOc1ccc(Cl)cc1C1CCCN1 (stereo not given)  5.67%
13. Cc1nnc(CN2CCCC(c3cc(C(N)=O)[nH]n3)C2)o1 (stereo not given)  4.59%
14. O=C(CN1CCCCC1C1OCCO1)Nc1ccc(F)c(F)c1 (stereo not given)  3.89%
15. O=C(O)CCc1cccc(C2CCCN2Cc2ccc(F)c(F)c2)n1 (stereo not given)  2.71%
16. CCc1nc(CN2CCCC(NCc3ncc(C(C)(C)C)o3)C2)no1 (stereo not given)  2.13%
17. Cc1ccc(C(=O)NS(=O)(=O)c2cccc3cnccc23)c(=O)[nH]1  1.19%
18. CCc1nc(C2CCCN2CCn2cncn2)no1 (stereo not given)  -0.231%
19. COCCNC(=O)c1cc(S(=O)(=O)N2CCCCC2)cs1  -0.342%
20. Cc1ccc(CNC(C)c2ccc3[nH]c(=O)[nH]c3c2)s1 (stereo not given)  -1.3%
21. Cc1nccn1-c1cc(CNC(=O)c2ccccn2)ccn1  -3.43%
22. CN(C)Cc1cnc2n1CCN(Cc1ccsc1)CC2  -3.72%
23. CCc1noc(C(C)N2CCC(N3CCCC3)CC2)n1 (stereo not given)  -5.16%
24. Cn1ccc(C(=O)N2CCCC(n3cncn3)C2)cc1=O (stereo not given)  -5.76%
25. CN(Cc1cn2c(n1)CN(c1ncc(F)cn1)CC2)Cc1ccco1  -8.28%
26. CN(CC1CN(Cc2cn3ccsc3n2)CCO1)c1cccnn1 (stereo not given)  -9.36%
27. O=C(Cc1ccccc1)N1CCC2(CC(=O)N(c3ccsc3)C2)C1 (stereo not given)  -10.4%
28. Cc1cccc(CN2CCC3(CCCN(C(=O)c4ccsc4)C3)C2=O)n1 (stereo not given)  -10.9%
29. COCC(=O)N1CCN(C(=O)c2scnc2C)CC1  -11%
30. CC1CN(Cc2noc(C3CC3)n2)CCN1Cc1nccn1C (stereo not given)  -11.1%
31. Cc1ccccc1-c1cc(C(=O)N2CCn3c(C)nnc3C2)[nH]n1  -13.5%
32. CCN1CC(C(=O)N(C)Cc2ccon2)CC1=O (stereo not given)  -14.8%
33. CN(C)C(=O)c1nc2c(s1)CCN(C(=O)c1ccc(Cl)cc1)CC2  -16.7%
34. Cc1cccc(NC(=O)CNC(=O)Cn2ncc(Cl)c(Cl)c2=O)c1C  -21.2%
35. Cc1oc(-c2ccsc2)nc1CC(=O)NCCS(C)(=O)=O  -25.4%
36. Cc1nc(C2CCCN(C(=O)CCCn3cccn3)C2)no1 (stereo not given)  -27.3%
37. O=C(c1cc(COc2ccc3c(c2)OCO3)[nH]n1)N1CCOCC1  -36.8%
38. O=C(NCCNc1cnccn1)C1CCN(C(=O)N2CCCC2)CC1  -37.5%
39. N#Cc1ncn(CC(=O)Nc2cc(Cl)ccc2F)n1  -46.7%
40. COc1ccc(-c2nc(CN3CCc4c(ncn4C)C3)cs2)cc1  -71.2%

Source: ChEMBL document CHEMBL3988442, “University of Dundee, Small-Polar-MMV Screening Library” (2021)
